This is part of a sample that, as a whole, favours compounds with a hit. Of some 83,000 tested, about 20% had one in any assay.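 Percent growth is the endpoint: 0 to 100 indicates growth inhibition (40 means 60% inhibition), 0 means no net growth, and negative values indicate cell death.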 The source made the active and inactive calls.
The molecules below were run on NCI/ADR-RES ovarian (assay: NCI-60 one-dose screen, 48 h (100 = growth as untreated, 0 = no growth, -100 = all killed)). Conditions: 10 µM unless noted.
Experimental: Growth inhibition of the NCI/ADR-RES human […] tumor cell line is measured as a screen for anti-cancer activity. Cells are grown in 96 well plates and exposed to the test compound for 48 hours. Compounds are tested at a single concentration, which is 10^-5 M for most compounds. The reported endpoint is percent growth (GI% or GIPRCNT), where numbers from 0 - 100% represent growth inhibition, and numbers from -100% - 0 represent cell death. For example, a value of 40 represents 60% growth inhibition. A value of 0 means no net growth occurred over the course of the experiment. A value of -40 indicates 40% of cells at the beginning of the experiment died by the end of the experiment. A value of -100 means all cells are dead at the end of the experiment.
NCI-60 Human Tumor Cell Lines Screen was performed using the standard one-dose NCI protocol, which is described in more detail at https://dtp.cancer.gov/discovery_development/nci-60/default.htm.
Compounds with GIPRCNT values below 10 were considered active. Activity score was based on GIPRCNT using the following formula: […]
Score is 0 for GIPRCNT values of 100 or above, 50 for GIPRCNT values of 0, and 100 for GIPRCNT values of -100.
For `CC(=O)OC(C(=O)c1ccccc1)c1ccccc1` (stereo not given), the growth was 107% (inactive).
In the case of `Cc1ccc(F)c(NC(=O)Nc2ccc(-c3cccc4[nH]nc(N)c34)cc2)c1`, the growth was 26% (inactive).
With `COc1ccc2c(CCCCC(c3ccccc3)c3ccccc3)c3[n+](cc2c1OC)CCc1cc2c(cc1-3)OCO2` the growth was 68.5% (inactive).
With `c1cn2cc(-c3ccc4cn[nH]c4c3)nc(Nc3ccc(N4CCOCC4)cc3)c2n1` the growth was 39.2% (inactive).
`Clc1ccc(/C=C/c2cc(N3CCOCC3)c3cc(Cl)c(Cl)cc3n2)cc1` was tested, and the growth was 90.2% (inactive).
With `Cc1ccc(-[n+]2c3cc(N)c(C)cc3nc3cc(C)c(Nc4ccccc4)cc32)cc1` the growth was -21.8% (active).
`CC(C)[C@@H](C)/C=C/[C@@H](C)[C@H]1CCC2=C3C=CC4=CC(=O)CC[C@]4(C)[C@H]3CC[C@@]21C` was tested, and the growth was 101% (inactive).
For `COc1cc2c(Nc3ccc(Br)cc3F)ncnc2cc1OCC1CCN(C)CC1`, the growth was 30.3% (inactive).
`COc1cc(NCCN(CC(C)C)CC(C)C)c2ncc(C)cc2c1` was tested, and the growth was 76.5% (inactive).
`C/C=C/C=N/NC(=S)Nc1ccccc1` was tested, and the growth was 99% (inactive).
In the case of `CC(=O)c1cnc2ccc(-c3cc(Cl)c(O)c(Cl)c3)nc2c1NC1CCC(CN(C)C)CC1` (stereo not given), the growth was -13.7% [2.5 µM] (active).
For `CO[C@H]1C[C@@H]2CC[C@@H](C)[C@@](O)(O2)C(=O)C(=O)N2CCCC[C@H]2C(=O)O[C@H]([C@H](C)C[C@@H]2CC[C@@H](OCCO)[C@H](OC)C2)CC(=O)[C@H](C)/C=C(\C)[C@@H](O)[C@H](OC)C(=O)[C@H](C)C[C@H](C)\C=C/C=C/C=C/1C`, the growth was 57.7% (inactive).
With `Ic1ccccc1-c1ccccc1` the growth was 110% (inactive).
`COC[C@@H](C)n1c(C2CCOCC2)nc2c1C1C=C(OC)C(c3c(C)noc3C)=CC1N=C2` (stereo not given in full) was tested, and the growth was 43.4% (inactive).
In the case of `COC(=O)CNC(=O)[C@@H](OC)[C@@H]1Cc2cc3cc(OC4CC(OC5CC(O)C(O)C(C)O5)C(O)C(C)O4)c(C)c(O)c3c(O)c2C(=O)[C@H]1OC1CC(OC2CC(OC3CC(C)(O)C(O)C(C)O3)C(O)C(C)O2)C(O)C(C)O1` (stereo not given in full), the growth was 88.2% (inactive).
For `Nc1c(C(=O)c2ccccc2)sc2nc(-c3cccs3)ccc12`, the growth was 3.97% (active).
For `Cc1ccc2oc(=O)cc(-c3cc(-c4cc5ccccc5oc4=O)nc(N)c3C#N)c2c1`, the growth was 80.4% (inactive).
In the case of `COc1ccc(-n2c(=O)c3ccccc3n(Cc3ccc(C(=O)NO)cc3)c2=O)cc1`, the growth was 70.2% (inactive).
In the case of `Cc1c(NC(=O)OC[C@@H]2COCCN2)cn2ncnc(Nc3ccc4c(cnn4Cc4cccc(F)c4)c3)c12`, the growth was 19.8% (inactive).
In the case of `Cc1nc(N)sc1-c1ccnc(Nc2ccc(N3CCOCC3)cc2)n1`, the growth was 61.4% (inactive).
`COc1ccc(CCCc2c3[n+](cc4c(OC)c(OC)ccc24)CCc2cc4c(cc2-3)OCO4)cc1` was tested, and the growth was 93.7% (inactive).
With `Cc1cc(C)n(CC(=O)Nc2ccc(-c3nc4ccccc4s3)cc2)n1` the growth was 103% (inactive).
`CCCCCC(=O)OCc1ccc(Cl)c(Cl)c1` was tested, and the growth was 102% (inactive).
In the case of `O=[N+]([O-])c1cc(Br)cc2c1[nH]c1ccc(Br)cc12`, the growth was 70.4% (inactive).
In the case of `O=C(Nc1ccc(-c2ccnc(Nc3ccc(N4CCOCC4)cc3)n2)cc1)[C@@H]1CCCN1`, the growth was 87.3% (inactive).
`FC(F)c1nc2ccccc2n1-c1nc(N2CCOCC2)nc(N2CCOCC2)n1` was tested, and the growth was -12.9% (active).
`CC#CC(=O)N1CCC[C@H]1c1nc(-c2ccc(C(=O)Nc3ccccn3)cc2)c2c(N)nccn12` was tested, and the growth was 94.3% (inactive).
With `CCCCN1C(=O)c2cccc3c(-c4ccc5c(c4)ncn5C4CCCCC4)ccc(c23)C1=O` the growth was 92.5% (inactive).
In the case of `O=C(NC1CCNCC1)c1[nH]ncc1NC(=O)c1c(Cl)cccc1Cl`, the growth was 85% (inactive).
`Cn1ncc(Cl)c1-c1cc(C(=O)N[C@H](CN)Cc2ccc(F)c(F)c2)oc1Cl` was tested, and the growth was 8.92% (active).
With `COc1cnc2c(c1)C(=O)c1c-2n(CCCn2ccnc2)c(=O)c2cc(Cl)ccc12` the growth was 4.79% (active).
In the case of `CCn1cc(-c2ccnc3[nH]c(-c4cccc(CN(C)C)c4)cc23)c(-c2ccc(NC(=O)N(C)C)cc2)n1`, the growth was 72.4% (inactive).
`Cc1cc(-c2cc(O)ccc2Cl)cc2nnc(Nc3ccc(OCCN4CCCC4)cc3)nc12` was tested, and the growth was -69.3% (active).
In the case of `CCNCCNc1cc(-c2ccc(Cl)c(Cl)c2)c(C#N)c2nc3ccccc3n12`, the growth was -73.4% (active).
`CNC(=O)c1cc(Oc2ccc(NC(=O)Nc3cc(C(C)(C)C)nn3-c3ccc4ncccc4c3)c(F)c2)ccn1` was tested, and the growth was -23.1% (active).
`CCNC(=O)C#Cc1ccc2c(C(=Nc3ccc(CN(C)C)cc3)c3ccccc3)c(O)[nH]c2c1` was tested, and the growth was 54.3% (inactive).
For `COc1cc2ncnc(Oc3cccc(NC(=O)Nc4cc(C(C)(C)C(F)(F)F)on4)c3)c2cc1OC`, the growth was 23.9% (inactive).
With `Cn1cnc(-c2cc3nccc(Oc4ccc(NC(=S)NC(=O)Cc5ccccc5)cc4F)c3s2)c1` the growth was 96% (inactive).
With `COC(=O)[C@H](Cc1ccc(O)cc1)NC(=O)[C@@H](OC)[C@@H]1Cc2cc3cc(OC4CC(OC5CC(O)C(O)C(C)O5)C(O)C(C)O4)c(C)c(O)c3c(O)c2C(=O)[C@H]1OC1CC(OC2CC(OC3CC(C)(O)C(O)C(C)O3)C(O)C(C)O2)C(O)C(C)O1` (stereo not given in full) the growth was 85.6% (inactive).
For `COc1ccc(-c2ccc3c(N4CCOC[C@@H]4C)nc(N4CCOC[C@@H]4C)nc3n2)cc1CO`, the growth was -1.68% (active).

From PubChem BioAssay (NCI)
